Laboratory results reported in PubChem BioAssay AID1159580 (chemical genetic matrix, 2015).
Where “and” joins values, the source holds several entries; their conditions need not be identical. Equal values may be shown once. Hit rate of the full screen: of about 5,500 compounds, about 2,000 (36%) were called active. Inconclusive results (about 18%) are left out. Rule as the data show it: active = normalized growth mostly below about 0.91 (no sharp cut-off); inconclusive = no clear call, values can overlap the other calls; inactive = mostly above about 0.92. This is one part of the list.

Assay: chemical genetic growth profiling, strain panel (AID 1159580);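 also: tested at 20 µM; growth read once vehicle control cultures reached saturation at 30 °C; 1 = growth at the plate median or of vehicle wells; lower values mean less growth of the strain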
Conditions: S. cerevisiae deletion strains, growth OD

Cc1ccc(C)c(OCCCC(C)(C)C(=O)O)c1
normalized growth (locus YAL021C, strain ccr4, stronger effect = lower value): 0.986 (inactive) | normalized growth (locus YAL026C, strain drs2, stronger effect = lower value): 0.919 (inactive) | normalized growth (locus YAL030W, strain snc1, stronger effect = lower value): 0.981 (inactive) | normalized growth (locus YBL061C, strain skt5, stronger effect = lower value): 0.975 (inactive) | normalized growth (locus YBR009C, strain hhf1, stronger effect = lower value): 0.957 (inactive) | normalized growth (locus YBR021W, strain FUR4, stronger effect = lower value): 0.926 (inactive) | normalized growth (locus YBR023C, strain chs3, stronger effect = lower value): 0.964 (inactive) | normalized growth (locus YBR171W, strain sec66, stronger effect = lower value): 0.948 (inactive) | normalized growth (locus YBR229C, strain ROT2, stronger effect = lower value): 0.939 (inactive) | normalized growth (locus YBR231C, strain swc5, stronger effect = lower value): 0.986 (inactive) | normalized growth (locus YBR279W, strain paf1, stronger effect = lower value): 0.983 (inactive) | normalized growth (locus YCL011C, strain gbp2, stronger effect = lower value): 0.978 (inactive) | normalized growth (locus YCL016C, strain dcc1, stronger effect = lower value): 0.949 (inactive) | normalized growth (locus YCL029C, strain bik1, stronger effect = lower value): 0.894 (active) | normalized growth (locus YCL061C, strain MRC1, stronger effect = lower value): 0.968 (inactive) | normalized growth (locus YCL069W, strain vba3, stronger effect = lower value): 0.987 (inactive) | normalized growth (locus YCR088W, strain abp1, stronger effect = lower value): 0.982 (inactive) | normalized growth (locus YDL005C, strain med2, stronger effect = lower value): 0.982 (inactive) | normalized growth (locus YDL035C, strain GPR1, stronger effect = lower value): 0.845 (active) | normalized growth (locus YDL040C, strain nat1, stronger effect = lower value): 0.987 (inactive) | normalized growth (locus YDL074C, strain BRE1, stronger effect = lower value): 0.858 (inactive) | normalized growth (locus YDL101C, strain DUN1, stronger effect = lower value): 0.975 (inactive) | normalized growth (locus YDL185W, strain tfp1, stronger effect = lower value): 0.309 (active) | normalized growth (locus YDL192W, strain arf1, stronger effect = lower value): 0.931 (inactive) | normalized growth (locus YDR001C, strain nth1, stronger effect = lower value): 0.973 (inactive) | normalized growth (locus YDR069C, strain doa4, stronger effect = lower value): 0.987 (inactive) | normalized growth (locus YDR101C, strain arx1, stronger effect = lower value): 0.872 (active) | normalized growth (locus YDR137W, strain rgp1, stronger effect = lower value): 0.699 (active) | normalized growth (locus YDR159W, strain sac3, stronger effect = lower value): 0.962 (inactive) | normalized growth (locus YDR162C, strain NBP2, stronger effect = lower value): 0.832 (active) | normalized growth (locus YDR195W, strain ref2): 1.1 (inactive) | normalized growth (locus YDR297W, strain sur2, stronger effect = lower value): 0.992 (inactive) | normalized growth (locus YDR318W, strain mcm21, stronger effect = lower value): 0.866 (active) | normalized growth (locus YDR334W, strain swr1, stronger effect = lower value): 0.99 (inactive) | normalized growth (locus YDR335W, strain msn5, stronger effect = lower value): 0.989 (inactive) | normalized growth (locus YDR388W, stronger effect = lower value): 0.874 (active) | normalized growth (locus YDR392W, strain spt3, stronger effect = lower value): 0.58 (active) | normalized growth (locus YDR502C, strain sam2, stronger effect = lower value): 0.852 (active) | normalized growth (locus YEL003W, strain gim4, stronger effect = lower value): 0.97 (inactive) | normalized growth (locus YEL037C, strain rad23, stronger effect = lower value): 0.979 (inactive) | normalized growth (locus YEL061C, strain CIN8 (second series), stronger effect = lower value): 0.98 (inactive) | normalized growth (locus YEL061C, strain CIN8, stronger effect = lower value): 0.943 (inactive) | normalized growth (locus YER015W, strain faa2, stronger effect = lower value): 1.01 (inactive) | normalized growth (locus YER016W, strain bim1, stronger effect = lower value): 0.976 (inactive) | normalized growth (locus YER110C, stronger effect = lower value): 0.937 (inactive) | normalized growth (locus YER111C, strain swi4, stronger effect = lower value): 0.981 (inactive) | normalized growth (locus YER155C, strain BEM2 (second series), stronger effect = lower value): 1.03 (inactive) | normalized growth (locus YER155C, strain BEM2, stronger effect = lower value): 0.939 (inactive) | normalized growth (locus YER167W, strain BCK2, stronger effect = lower value): 0.959 (inactive) | normalized growth (locus YFR010W, strain ubp6, stronger effect = lower value): 0.991 (inactive) | normalized growth (locus YGL078C, strain dbp3, stronger effect = lower value): 0.485 (active) | normalized growth (locus YGL086W, strain mad1, stronger effect = lower value): 0.877 (active) | normalized growth (locus YGL167C, strain pmr1, stronger effect = lower value): 0.963 (inactive) | normalized growth (locus YGL173C, strain kem1, stronger effect = lower value): 0.955 (inactive) | normalized growth (locus YGL227W, strain vid30, stronger effect = lower value): 0.984 (inactive) | normalized growth (locus YGL240W, strain doc1, stronger effect = lower value): 0.999 (inactive) | normalized growth (locus YGL248W, strain PDE1, stronger effect = lower value): 0.914 (inactive) | normalized growth (locus YGL253W, strain hxk2, stronger effect = lower value): 0.975 (inactive) | normalized growth (locus YGR135W, strain pre9, stronger effect = lower value): 0.895 (inactive) | normalized growth (locus YGR252W, strain gcn5, stronger effect = lower value): 0.794 (inactive) | normalized growth (locus YHR013C, strain ard1, stronger effect = lower value): 1.02 (inactive) | normalized growth (locus YHR027C, strain rpn1, stronger effect = lower value): 0.983 (inactive) | normalized growth (locus YHR030C, strain SLT2, stronger effect = lower value): 0.95 (inactive) and 0.784 (active) | normalized growth (locus YHR079C, strain IRE1 (second series), stronger effect = lower value): 0.869 (active) | normalized growth (locus YHR079C, strain IRE1, stronger effect = lower value): 0.833 (active) | normalized growth (locus YHR094C, strain hxt1, stronger effect = lower value): 0.941 (inactive) | normalized growth (locus YHR129C, strain ARP1, stronger effect = lower value): 0.945 (inactive) | normalized growth (locus YHR142W, strain chs7, stronger effect = lower value): 0.957 (inactive) | normalized growth (locus YHR200W, strain rpn10, stronger effect = lower value): 0.924 (inactive) | normalized growth (locus YIL066C, strain RNR3, stronger effect = lower value): 0.936 (inactive) | normalized growth (locus YIL073C, strain SPO22, stronger effect = lower value): 0.891 (inactive) | normalized growth (locus YIL125W, strain kgd1, stronger effect = lower value): 0.356 (active) | normalized growth (locus YIR030C, strain dcg1, stronger effect = lower value): 0.931 (inactive) | normalized growth (locus YJL092W, strain hpr5, stronger effect = lower value): 0.979 (inactive) | normalized growth (locus YJL095W, strain BCK1 (second series), stronger effect = lower value): 0.983 (inactive) | normalized growth (locus YJL095W, strain BCK1, stronger effect = lower value): 0.819 (inactive) and 0.823 (active) | normalized growth (locus YJL115W, strain asf1, stronger effect = lower value): 1 (inactive) | normalized growth (locus YJL129C, strain trk1, stronger effect = lower value): 0.857 (active) | normalized growth (locus YJL134W, strain LCB3, stronger effect = lower value): 0.938 (inactive) | normalized growth (locus YJL154C, strain vps35, stronger effect = lower value): 0.994 (inactive) | normalized growth (locus YJL164C, strain tpk1, stronger effect = lower value): 0.979 (inactive) | normalized growth (locus YJL166W, strain qcr8, stronger effect = lower value): 0.975 (inactive) | normalized growth (locus YJL168C, strain set2, stronger effect = lower value): 0.941 (inactive) | normalized growth (locus YJL187C, strain SWE1 (second series), stronger effect = lower value): 0.942 (inactive) | normalized growth (locus YJL187C, strain SWE1, stronger effect = lower value): 0.985 (inactive) | normalized growth (locus YJR043C, strain POL32, stronger effect = lower value): 0.935 (inactive)
